# Measured values reported in the supplement of paper PMC6992640.
# ± gives the standard deviation of the averaged measurements.
# Assays:
# Assay in all cases: cell viability (% of vehicle); higher = less cytotoxic
# Conditions in all cases: 10 µM; 72 h
# HCI01 = test system: HCI01 (cells of a triple-negative basal-like breast cancer xenograft)
# HCI03 = test system: HCI03 (cells of an ER-positive luminal breast cancer xenograft)
# HCI09 = test system: HCI09 (cells of a triple-negative luminal androgen receptor type breast cancer xenograft)
# HCI11 = test system: HCI11 (cells of an ER-positive luminal breast cancer xenograft)
# HCI13 = test system: HCI13 (cells of an ER-positive luminal breast cancer xenograft)
# HCI16 = test system: HCI16 (cells of a triple-negative basal-like breast cancer xenograft)
# UCD52 = test system: UCD52 (cells of a triple-negative basal-like breast cancer xenograft)
# WHIM2 = test system: WHIM2 (cells of a triple-negative basal-like breast cancer xenograft)
# WHIM30 = test system: WHIM30 (cells of a triple-negative basal-like breast cancer xenograft)
# 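Further: PDX cells carrying CMV promoter-driven luciferase, viability read as total photon flux per second by IVIS imaging following D-luciferin, vehicle control 0.1% DMSO.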
SMILES,cell viability (HCI01),cell viability (HCI03),cell viability (HCI09),cell viability (HCI11),cell viability (HCI13),cell viability (HCI16),cell viability (UCD52),cell viability (WHIM2),cell viability (WHIM30)
O=C(O)/C=C/c1ccc(O)c(O)c1 [Caffeic acid],88 ± 6.6,115,107 ± 24,93.3,89.9 ± 9.4,137,97.2 ± 6,86.5 ± 20,89.4 ± 2.4
O=C(O)C=Cc1ccccc1 [Cinnamic acid],98.7 ± 32,108,96 ± 4.4,94.3,107 ± 15,121,98.4 ± 12,105 ± 15,117.9 ± 0.11
NCCCCCC(=O)O [(6-)ε-Aminocaproic acid],67.8 ± 37,136,90 ± 16,79.6,104 ± 5,101,77.2 ± 5.2,101 ± 24,155 ± 23
Nc1c(CC(=O)[O-])cccc1C(=O)c1ccc(Br)cc1.[Na+] [Bromfenac Sodium],134 ± 34,104,82.1 ± 13,103,76.6 ± 16,96.2,89 ± 4,132 ± 25,111 ± 6.5
CN(C)C(=O)NC1CCC(CCN2CCN(c3cccc(Cl)c3Cl)CC2)CC1 (stereo unspecified) [Cariprazine],122 ± 28,72.1,43.9 ± 2.2,67.7,53.4 ± 11,89.7,38.5 ± 6,119 ± 8,118.6 ± 0.35
CC(=O)OCC(CCn1cnc2cnc(N)nc21)COC(C)=O [Famciclovir],112 ± 17,114,93.4 ± 4.1,96.3,123 ± 7.6,136,85.3 ± 8.4,106 ± 7.2,114 ± 2.1
Nc1ccn(C2CCC(CO)O2)c(=O)n1 (stereo unspecified) [Zalcitabine],90.1 ± 3.1,124,102 ± 5.5,93.5,91.99 ± 0.76,128,104 ± 10,85.08 ± 0.32,176 ± 35
Nc1ccc(C(=O)NCC(=O)[O-])cc1.[Na+] [Sodium 4-amiropparaty Hyalrate],107.1 ± 0.65,109,122 ± 35,110,112 ± 12,107,91.5 ± 8.8,95.4 ± 6,171 ± 21
COc1nc(N)nc2c1ncn2C1OC(CO)C(O)C1O (stereo unspecified) [Nelarabine],127 ± 20,117,113 ± 0.87,95.9,86.3 ± 5.3,98.4,111 ± 21,96.7 ± 21,115 ± 17
COc1ccc2c(c1)C(=O)N(CCc1ccc(S(=O)(=O)NC(=O)NC3CCCCC3)cc1)C(=O)C2(C)C [Gliquidone],89.2 ± 83,109,68.4 ± 19,91.4,94.6 ± 23,142,93.5 ± 11,130 ± 20,137 ± 19
Cc1ncc(C[n+]2csc(CCO)c2C)c(N)n1.Cl.[Cl-] [Thiamine HCl (Vitamin B1)],113 ± 8.6,143,103 ± 16,88.6,59.8 ± 11,103,122 ± 39,149 ± 25,143 ± 3.5
Cc1ncc(CO)c(CO)c1O.Cl [Pyridoxine HCl],89.2 ± 31,121,90.1 ± 4.5,91.9,117 ± 18,107,99.9 ± 5.3,86.6 ± 2.4,100 ± 3.4
Cl.O=C(Nc1ccccc1)OCC(CN1CCCCC1)OC(=O)Nc1ccccc1 (stereo unspecified) [Diperodon HCl],99 ± 2.1,124,97.9 ± 2.3,119,162 ± 49,138,84.2 ± 13,94.3 ± 20,167 ± 16
"Cc1[nH]c(C=C2C(=O)Nc3ccccc32)c(C)c1CCC(=O)O [TSU-68 (SU6668,Orantinib)]",79.2 ± 19,116,90.8 ± 25,106,60.8 ± 6.6,111,123 ± 18,60.9 ± 4.7,112 ± 13
O=C1c2ccccc2C(=O)C1c1ccccc1 [Phenindione],127 ± 33,142,104 ± 5.7,94.7,92.6 ± 26,114,104 ± 7.3,124 ± 13,159 ± 35
CCc1cc(C(N)=S)ccn1 [Ethionamide],105 ± 11,111,100 ± 3.6,104,136 ± 15,100,82.3 ± 9.9,92.7 ± 8.7,98.5 ± 9.4
NCCCC(O)(P(=O)([O-])O)P(=O)(O)O.[Na+] [Alendronate sodium],102 ± 7.7,111,95.1 ± 18,97.3,97.6 ± 3.9,97.1,79 ± 5.8,93.7 ± 13,116 ± 8.4
COc1cc(C(C)=O)ccc1OCCCN1CCC(c2noc3cc(F)ccc23)CC1 [Iloperidone],153 ± 25,101,117 ± 19,103,121 ± 14,172,88.2 ± 1.8,106 ± 6,122.82 ± 0.035
CCCCCOC(=O)Nc1nc(=O)n(C2OC(C)C(O)C2O)cc1F (stereo unspecified) [Capecitabine],142 ± 26,114,139 ± 24,124,165 ± 25,120,112 ± 4,108 ± 6.9,162 ± 33
CN1CCCN=C1C=Cc1cccs1.O=C(O)c1cc2ccccc2c(Cc2c(O)c(C(=O)O)cc3ccccc23)c1O [Pyrantel Pamoate],82.3 ± 44,117,114 ± 12,101,146 ± 13,109,99.5 ± 12,95.8 ± 17,130 ± 3

SMILES,cell viability (HCI01),cell viability (HCI03),cell viability (HCI09),cell viability (HCI11),cell viability (HCI13),cell viability (HCI16),cell viability (UCD52),cell viability (WHIM2),cell viability (WHIM30)
Clc1ccc(CCC(Cn2ccnc2)Sc2c(Cl)cccc2Cl)cc1.O=[N+]([O-])O (stereo unspecified) [Butoconazole nitrate],67.2 ± 44,99.5,36.7 ± 9.7,143,39.6 ± 1.4,186,74.6 ± 3.6,53.8 ± 16,190 ± 7.9
"CC1(C)SC2C(NC(=O)C(C(=O)[O-])c3ccccc3)C(=O)N2C1C(=O)[O-].[Na+].[Na+] (stereo unspecified) [Carbenicillin, Disodium Salt]",93 ± 4.2,92.6,94 ± 0.98,103,86.7 ± 1.1,105,85.4 ± 3.6,110 ± 17,115 ± 2
CC1CCOC2Cn3cc(C(=O)NCc4ccc(F)cc4F)c(=O)c(O)c3C(=O)N12 (stereo unspecified),133 ± 25,110,139 ± 35,137,74.39 ± 0.7,124,139 ± 20,120 ± 15,176 ± 20
CC(CCC(=O)O)C1CCC2C3C(O)CC4CC(O)CCC4(C)C3CCC12C (stereo unspecified) [Ursodiol],90.9 ± 70,150,100.8 ± 0.88,95.2,126 ± 9.4,124,89.82 ± 0.32,111 ± 9.3,155 ± 12
CCCCCCCCCCCCCCCC(=O)OCC=C(C)C=CC=C(C)C=CC1=C(C)CCCC1(C)C [Retinyl (Vitamin A) Palmitate],102 ± 22,100,88.4 ± 3.2,88.1,79 ± 17,104,94.3 ± 4.9,112 ± 27,125 ± 13
CC(=O)OC12COC1CC(O)C1(C)C(=O)C(O)C3=C(C)C(OC(=O)C(O)C(NC(=O)OC(C)(C)C)c4ccccc4)CC(O)(C(OC(=O)c4ccccc4)C21)C3(C)C.O.O.O (stereo unspecified) [Docetaxel Trihydrate],106 ± 13,96.7,72.6 ± 5.4,86.1,101 ± 3.5,155,91.02 ± 0.77,72.3 ± 6.2,107 ± 5.4
CCCCOc1ccc(C(=O)CCN2CCCCC2)cc1.Cl [Dyclonine HCl],91.4 ± 36,110,98.2 ± 18,110,60.5 ± 2.6,88.6,90.6 ± 12,40 ± 16,129 ± 30
CN1CCC(=C2c3ccccc3CC(=O)c3sccc32)CC1.O=C(O)C=CC(=O)O [Ketotifen Fumarate],120 ± 23,125,135 ± 31,102,135 ± 13,173,95.4 ± 4.4,84.4 ± 3.9,154 ± 5.5
Nc1nc(N)nc(-c2cc(Cl)ccc2Cl)n1 [Irsogladine],92.7 ± 5.9,113,91.9 ± 16,89.7,102 ± 18,108,107 ± 4.4,114 ± 4.4,76.4 ± 4.1
O=C(O)c1ccc2ccccc2c1O.OCc1cc(C(O)CNCCCCCCOCCCCc2ccccc2)ccc1O (stereo unspecified) [Salmeterol xinafoate],86 ± 1.1,92.5,57.3 ± 8,75.2,88.6 ± 9.6,76.1,62.1 ± 0.9,66.7 ± 13,107 ± 20
CC(C)=CCCC(C)=CCCC(C)=CCSc1ccccc1C(=O)O [Salirasib],69.5 ± 50,112,95.6 ± 7.4,97.9,84.5 ± 4.3,103,95.5 ± 4.6,39.5 ± 1.3,120 ± 15
C=C1C(CO)C(O)CC1n1cnc2c(=O)nc(N)[nH]c21.O (stereo unspecified) [Entecavir Hydrate],110 ± 5.2,104,91.1 ± 4.7,99.5,82.7 ± 5.4,108,103 ± 13,81.3 ± 11,107 ± 9.8
Cc1ccccc1C(=O)Nc1ccc(C(=O)N2CCCC(O)c3cc(Cl)ccc32)c(C)c1 (stereo unspecified) [Tolvaptan],97.7 ± 38,138,80.4 ± 7.1,85.9,101 ± 5,159,89 ± 4.9,92.5 ± 19,157 ± 8.1
Cc1ccc(Nc2nccc(N(C)c3ccc4c(C)n(C)nc4c3)n2)cc1S(N)(=O)=O.Cl [Pazopanib Hydrochloride],123 ± 20,101,77.01 ± 0.6,96.8,75.6 ± 13,134,94.9 ± 13,127 ± 32,76.7 ± 5.5
CS(=O)(=O)O.CS(=O)(=O)O.N=C(N)c1ccc2cc(OC(=O)c3ccc(N=C(N)N)cc3)ccc2c1 [Nafamostat Mesylate(FUT-175)],110 ± 13,82,43.9 ± 4.1,82.1,95.5 ± 20,98.4,106 ± 13,100 ± 34,105 ± 13
CCC(=O)NCCC1CCc2ccc3c(c21)CCO3 (stereo unspecified) [Ramelteon],98.9 ± 7,113,94 ± 8.3,93,94 ± 20,81.6,80.6 ± 1.4,80.7 ± 9.9,103 ± 3.4
OCC(O)C(O)C(O)CO (stereo unspecified) [Xylitol],96.8 ± 14,133,101 ± 15,95.5,97 ± 3.2,101,101 ± 7.7,90.3 ± 14,83.1 ± 8.9
COc1c(C)c2c(c(O)c1CC=C(C)CCC(=O)O)C(=O)OC2 [Mycophenolic acid],99.5 ± 27,93.3,77.8 ± 17,75.1,102 ± 9.5,104,94 ± 6.1,65.8 ± 7.6,151 ± 1.2
CN(C)CCC=C1c2ccccc2CCc2ccccc21.Cl [Amitriptyline HCl],103 ± 18,99.2,87.6 ± 6.1,83.2,105 ± 9.9,135,74.5 ± 4.4,100 ± 1.1,114 ± 2.5
